Assay outcomes: PubChem BioAssay, National Center for Advancing Translational Sciences (NCATS)
In the library only some 12% were active in any assay of this set; here they are far more common.
BAZ2B block – inhibitors of human BAZ2B bromodomain. hit rate 4.4% among 360,000. AlphaScreen BAZ2B-H3K14Ac peptide displacement. Potency, µM (doses to about 114 µM), for inactives: at the top dose activity change, negative = inhibition, usual class: inhibitors. AID 504333. Q9UIF8; further: potency means the concentration at half of the fitted maximal effect; on the % scale 0 is the no-effect control and ±100 the full control effect; nearly all actives have a fitted effect of over 60% in size
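AlphaScreen displacement of biotin-H3(5-23)K14Ac peptide (50 nM final) from BAZ2B (50 nM final) in PBS pH 7.4, 0.01% Tween-20; complex preformed 30 min RT, then compounds (top 110 uM) 30 min RT, beads 20 min dark.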
L3MBTL1 inh – inhibitors of human L3MBTL1; Q9Y468; AlphaScreen L3MBTL1–H3K9me1 peptide binding; Potency, µM (doses to about 57.1 µM), without a hit: at the highest dose activity, negative = inhibition, most hits filed as inhibitors; hit rate 0.66% among 230,000; AID 485360; further: potency means the concentration at half of the fitted maximal effect; on the % scale 0 is the no-effect control and ±100 the full control effect; nearly all actives have a fitted effect of over 60% in size
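AlphaScreen assay: L3MBTL1 (50 nM final) was preincubated 30 min at room temperature with biotinylated H3(1-15)K9me1 peptide (75 nM final), then 30 min with library compounds; streptavidin donor and nickel chelate acceptor beads (10 ug/mL final) added, 30 min dark.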
G9a inh – G9a (human) methyltransferase inhibition; hit rate 8.8% among 350,000; AID 504332; Q96KQ7; Potency, µM (series often up to 102 µM), for the others: at the top dose activity, negative = inhibition, usual class: inhibitors; G9a H3K9 monomethylation, AlphaScreen, 2 h; further: potency means the concentration at half of the fitted maximal effect; on the % scale 0 is the no-effect control and ±100 the full control effect; nearly all actives have a fitted effect of over 75% in size
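Step 1: enzyme (final 20 nM) with compound, 15 min RT. Step 2: substrate peptide 500 nM and SAM 20 uM, 2 h RT. Step 3: anti-H3K9me1 antibody and AlphaScreen beads, 10 min, then plate read.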
HP1b binding inh – HP1-beta chromodomain-methylated histone interaction inhibition; AID 540317; AlphaScreen HP1-beta / biotin-H3K9me3 peptide binding; P83916; Potency, µM (top dose mostly 114 µM), for the others: top-dose activity change, negative = inhibition, most hits filed as inhibitors; hit rate 0.56% among 390,000; further: potency means the concentration at half of the fitted maximal effect; nearly all actives have a fitted effect of over 70% in size
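Compound inhibition of the preformed complex between 50 nM HP1-beta and 50 nM biotinylated H3K9me3 peptide was read by AlphaScreen. Buffer was PBS pH 7.4 with 0.01% Tween-20. Incubations ran 30 min at room temperature, with 10 ug/mL donor/acceptor beads.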
JMJD2A Tudor inh – JMJD2A Tudor domain (human) inhibition; Potency, µM (top dose mostly 114 µM), for inactives: top-dose activity change, negative = inhibition, usual class: inhibitors; hit rate 4.4% among 390,000; O75164; AlphaScreen JMJD2A-Tudor / H3K4me3 peptide binding; AID 504339; further: potency means the concentration at half of the fitted maximal effect; on the % scale 0 is the no-effect control and ±100 the full control effect; nearly all actives have a fitted effect of over 50% in size
Target sequence (O75164 whole entry, looked up, the tested form may be a part): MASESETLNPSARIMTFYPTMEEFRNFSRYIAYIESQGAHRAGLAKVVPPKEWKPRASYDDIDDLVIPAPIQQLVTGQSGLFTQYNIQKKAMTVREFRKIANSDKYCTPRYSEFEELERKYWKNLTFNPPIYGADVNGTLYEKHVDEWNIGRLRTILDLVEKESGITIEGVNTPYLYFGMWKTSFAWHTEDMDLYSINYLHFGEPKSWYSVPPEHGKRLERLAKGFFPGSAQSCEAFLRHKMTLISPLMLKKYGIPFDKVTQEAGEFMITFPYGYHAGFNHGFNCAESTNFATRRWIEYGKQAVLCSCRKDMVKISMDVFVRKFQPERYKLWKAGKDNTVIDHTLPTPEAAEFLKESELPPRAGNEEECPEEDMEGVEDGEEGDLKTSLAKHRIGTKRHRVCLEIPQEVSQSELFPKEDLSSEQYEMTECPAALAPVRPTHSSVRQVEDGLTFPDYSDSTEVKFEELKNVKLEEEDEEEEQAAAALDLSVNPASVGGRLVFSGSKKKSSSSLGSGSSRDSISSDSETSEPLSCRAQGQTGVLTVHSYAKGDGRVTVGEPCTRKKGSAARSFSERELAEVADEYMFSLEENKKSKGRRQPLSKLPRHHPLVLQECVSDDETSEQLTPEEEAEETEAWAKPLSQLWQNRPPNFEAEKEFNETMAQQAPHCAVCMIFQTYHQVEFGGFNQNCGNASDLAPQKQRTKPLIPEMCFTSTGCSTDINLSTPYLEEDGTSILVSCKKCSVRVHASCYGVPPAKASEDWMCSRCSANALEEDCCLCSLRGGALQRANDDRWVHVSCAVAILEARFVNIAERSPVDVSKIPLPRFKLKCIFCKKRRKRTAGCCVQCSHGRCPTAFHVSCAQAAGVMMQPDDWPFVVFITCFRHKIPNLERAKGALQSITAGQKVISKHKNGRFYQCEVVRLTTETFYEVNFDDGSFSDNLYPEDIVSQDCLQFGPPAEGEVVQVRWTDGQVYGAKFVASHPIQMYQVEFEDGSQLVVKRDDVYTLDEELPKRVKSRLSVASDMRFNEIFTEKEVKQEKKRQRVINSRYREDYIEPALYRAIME
Sfp PPTase inh – blocks B. subtilis Sfp PPTase activity | Biochemical Sfp PPTase activity, qHTS | Q9F4F7 | hit rate 3.5% among 310,000 | Potency, µM, for inactives: largest response in the series, negative = inhibition, most hits filed as inhibitors;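 further: the enzyme is Sfp with the accession as filed and its product quenches rhodamine fluorescence; potency means the concentration at half of the fitted maximal effect; 0% = enzyme reaction without inhibitor and -100% = no enzyme wells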
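Step 1, compound plus 15 nM Sfp-PPTase, 15 min, room temperature. Step 2, add rhodamine-CoA (5 uM) and BHQ-2-YbbR (12.5 uM). Step 3, read 525/598 nm fluorescence at 0 and 30 min.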
Sfp PPTase conf – Sfp phosphopantetheinyl transferase inhibition, confirmation. shares compounds with Sfp PPTase inh. Sfp PPTase enzymatic assay, qHTS titration. Potency, µM (highest dose often 114 µM), for the others: at the top dose activity change, negative = inhibition, usual class: inhibitors. hit rate 79% among 380. AID 2701;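 further: potency means the concentration at half of the fitted maximal effect; plate controls were uninhibited Sfp reaction for no effect and no enzyme control for full effect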
Sfp PPTase gel – Blocks Sfp PPTase activity, gel read-out. Potency, µM, hits mostly inhibitors. shares compounds with Sfp PPTase inh. hit rate 20% among 210. purified Sfp, gel-based phosphopantetheinylation read-out;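 active means potency below 100 µM; inconclusive means dose-dependent response but potency above 100 µM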;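 further: band intensities scaled against SCH202676 control wells before curve fitting; potency is an IC50 for inhibitors of Sfp transfer activity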
Numbers without * were called inactive; i = inactive; ? = inconclusive; · = not tested or not shown; ! = not active in a repeat; [ ] = dose if it differs, or a comment. Unless noted, the call rests on the fitted dose curve; in most records, active means well fitted curve in the direction sought with a large enough effect; inconclusive means small, poorly fitted or top-dose-only effect, or another doubt; inactive means no such curve, though single readings can be large; an effect the other way counts as inactive or inconclusive.

SMILES | BAZ2B block | L3MBTL1 inh | G9a inh | HP1b binding inh | JMJD2A Tudor inh | Sfp PPTase inh | Sfp PPTase conf | others
Cc1nc2ccc(NC(=S)N3CCCC3)cc2nc1C | -12% | 7% | · | 26% | -8% | -21% | ·
COC(=O)CSc1[nH]c(=O)cc(C)c1C#N | 0% | 3% | 1% | 10% | -20% | 10% | ·
COc1cccc(CNc2ccc(C(=O)O)cc2)c1OCc1ccccc1 | -23% | 3% | · | 42% | -1% | 3% | ·
COc1cccc(C2CC(=O)Nc3c2ccc(C)c3C)c1OC (stereo not drawn) | -13% | · | 2%[59 µM] | 21% | -7% | · | ·
COc1ccc(-c2noc(CSc3nc4sc(C)c(C)c4c(=O)n3-c3ccccc3)n2)cc1 | -8% | 5% | -12%[59 µM] | 25% | -13% | 4µM* | 4.7µM* | Sfp PPTase gel=i
COc1ccc(N2CCN(C(=O)[C@H](C)N3C(=O)C4CC=CCC4C3=O)CC2)cc1 (stereo partly drawn) | · | -3% | · | 9%[57 µM] | -6% | · | ·
S=C(Nc1cccc(Cl)c1)Nc1cccc2cnccc12 | ? | ? | ? | ? | ? | 1.4µM* | 13µM* | Sfp PPTase gel=?
O=C(O)c1ccnc(SCC(=O)c2ccccc2)c1 | -14% | 8% | 22µM* | 57% | 8% | 3.5µM* | 53µM*
Cc1ccc(S(=O)(=O)N2CCCCC2)cc1C(=O)NCc1ccc(S(N)(=O)=O)cc1 | · | -4% | · | 25% | -5% | · | ·
CC1C(=O)N2CCCc3cc(NC(=O)C4CC4)cc1c32 (stereo not drawn) | 13% | 3% | -12% | -3% | -4% | · | ·
COc1ccc(Br)cc1CN(C)CC(O)COc1ccc(Br)cc1 (stereo not drawn) | 3% | · | 1% | 119% | 6% | -6% | ·
O=C(CSc1ccc(-c2ccco2)nn1)c1ccccc1 | 50µM* | ? | 7.9µM* | -4% | ? | 3.2µM* | 9.4µM*
Cc1ccc(C(=O)N/N=C\c2ccc(-c3ccc([N+](=O)[O-])cc3)o2)cn1 | -9% | 5% | · | 18% | -9% | -16% | ·
CCN(CC)CCN1C(=O)C(O)=C(C(=O)c2cccs2)C1c1ccc(C)o1 (stereo not drawn) | 3% | 4% | ? | 23% | ? | -3% | ·
O=C(COc1ccccc1)NCC(=O)Nc1ccc(S(=O)(=O)NCc2ccco2)cc1 | -6% | · | ? | 23% | -21% | 2% | ·
N#C/C(=C/c1ccc(N2CCCCC2)o1)c1cccc(F)c1 | 40µM* | · | 2.5µM* | ? | 45µM* | 2.8µM* | 21µM* | Sfp PPTase gel=19µM*
c1ccc(CCc2nn3c(Cn4nnc5ccccc54)nnc3s2)cc1 | -7% | -13% | ? | ? | ? | 13µM* | 42µM*
c1ccc2c(c1)[nH]c1nc(SCCN3CCOCC3)nnc12 | 6% | 1% | 3.5µM* | 18% | 79µM* | 4.5µM* | 9.4µM*
COc1ccc(CCNC(=O)CCCCn2c(=O)c3ccccc3n(Cc3ccc(Cl)cc3)c2=O)cc1OC | -12% | · | -39%[59 µM] | 4% | -16% | · | ·
CCOc1cc(C(=O)NCCc2csc3nc(-c4ccccc4F)nn23)cc(OCC)c1OCC | -1% | · | 14%[59 µM] | 13%[57 µM] | -19% | · | ·
CN1CCN(C(=O)c2ccc3c(=O)n(CCc4ccccc4)c(=S)[nH]c3c2)CC1 | · | · | · | 58% | 2% | · | ·
CCOc1ncccc1C(=O)Nc1ccc(C(=O)Nc2ccc(OC)cc2)cc1 | -6% | 7% | ? | 34% | -11% | · | ·
COC(=O)c1c(NC(=O)c2ccc(C)o2)sc2c1CCCCC2 | 120% | -17%[11.4 µM] | -41%[59 µM] | 76% | 60%[57.1 µM] | 14µM* | 37µM* | Sfp PPTase gel=i
CC(Oc1ccc(C(=O)c2ccccc2)cc1)C(=O)N1CCOCC1 (stereo not drawn) | -2% | 2% | -24% | 22% | -1% | · | ·
Nc1ccccc1Sc1nc2ccccc2[nH]1 | 40µM* | ? | 7.1µM* | ? | 28µM* | 7.9µM* | 37µM*
SMILES | BAZ2B block | L3MBTL1 inh | G9a inh | HP1b binding inh | JMJD2A Tudor inh | Sfp PPTase inh | Sfp PPTase conf | others
c1ccc(OCc2nnc3n2N=C(c2ccccc2)CS3)cc1 | · | · | 7.9µM* | ? | -14%[11.4 µM] | 16µM* | 17µM*
CCOc1ccccc1NC(=O)c1c(NCc2cccs2)sc2c1CCC(C)C2 (stereo not drawn) | -11% | · | -42%[59 µM] | 20% | -10% | · | ·
CC(C)(C)NS(=O)(=O)c1ccc(Oc2ncc(C(F)(F)F)cc2Cl)cc1 | 5% | 4% | 15%[59 µM] | 24% | -6% | 25µM* | 53µM* | Sfp PPTase gel=i
CC(=O)c1ccc(OC(=O)CCc2nc3ccccc3s2)cc1 | ? | -1% | 32µM* | 36% | -17% | 16µM* | 33µM* | Sfp PPTase gel=?
O=C(CSc1nc2cc([N+](=O)[O-])ccc2n1-c1ccccc1)NCc1ccc2c(c1)OCO2 | -20% | -21% | ? | 16% | -8% | 1µM* | 15µM*
CC(C)NC[C@@H](O)c1ccc(O)c(O)c1 | ? | ? | 18µM*! | ? | 45µM* | 20µM* | 47µM* | Sfp PPTase gel=i
CC(=O)N1CC=CC1(CC(C)C)C(=O)NCc1ccccn1 (stereo not drawn) | · | · | · | · | · | 30% | ·
N#C/C(=C/c1ccc(N2CCCCCC2)o1)c1ccc(Cl)cc1 | 45µM* | · | 7.9µM* | -35% | 40µM* | 5µM* | 19µM*
COc1cccc(OCCOCCOc2ccc(C)cc2[N+](=O)[O-])c1 | 31% | 13% | 15%[59 µM] | 143% | -11%[57.1 µM] | -2% | ·
